Bioassay records deposited in PubChem BioAssay by The Scripps Research Institute Molecular Screening Center.
Sampled rows, rich in hits. Any-hit rate of the full collection: about 4.1%.
hcDAF12 agonist = activators of H. contortus DAF-12 nuclear receptor. actives 1.4% (n = 370,000). HEK293 hcDAF-12 lit1-tk-luc reporter, luminescence; 0% DMSO, 100% Δ7-dafachronic acid. AID 652067. activation, % at 6.8 µM;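 active means activation above the mean of all tested compounds plus 3 SD, cut at about 5.5% in these data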
ssDAF12 agonist = S. stercoralis DAF-12 activation, primary screen; activation, % at 6.8 µM; HEK293 ssDAF-12/GRIP1 lit1-tk-luc reporter, luminescence; % of 3 µM dafachronic acid response; actives 1% (n = 370,000);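 active means activation above the mean over all tested compounds plus 3 SD, cut at about 0.9% in these data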
DAX1 inh-1 = blocks DAX1 repression of SF-1 activated StAR promoter; HEK293T StAR-luciferase reporter, SF-1/DAX-1 repression relief; inhibition, % at 6.8 µM; actives 1.1% (n = 370,000);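 active means inhibition above the mean over all tested compounds plus 3 SD, cut at about 3.6% in these data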;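 further: higher inhibition means more luminescence from relief of DAX-1 repression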
hgDAF12 agonist = hgDAF-12 agonism, primary luciferase screen; AID 687014; activation, % at 6.8 µM; actives 1.8% (n = 370,000); HEK293 GAL4-hgDAF12 UAS-luciferase reporter, agonist luminescence; normalized to butyrate control;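 active means activation above a cutoff set at the mean of all screened compounds plus 3 SD, cut at about 10% in these data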
DAX1 inh-2 = NR0B1 (DAX1) inhibition; P51843; HEK293 Gal4-DAX1 luciferase reporter, luminescence; inhibition, % at 6.75 µM; actives 0.99% (n = 340,000);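 active means inhibition above the mean over all tested compounds plus 3 SD, cut at about 4.2% in these data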;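 further: inhibition shows as a rise in luminescence from relieved DAX1 repression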
DAX1 conf = confirmation of human DAX1 (NR0B1) inhibitors; AID 652134; inhibition, % at 6.8 µM; shares compounds with DAX1 inh-1; actives 87% (n = 2,400); HEK293T StAR-promoter luciferase reporter, SF-1/DAX-1 repression;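 active means inhibition above the average of every tested compound plus 3 SD, cut at about 3.8% in these data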;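 further: active compounds raise luminescence by relieving repression of the StAR reporter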
Target sequence (P51843 whole entry, looked up): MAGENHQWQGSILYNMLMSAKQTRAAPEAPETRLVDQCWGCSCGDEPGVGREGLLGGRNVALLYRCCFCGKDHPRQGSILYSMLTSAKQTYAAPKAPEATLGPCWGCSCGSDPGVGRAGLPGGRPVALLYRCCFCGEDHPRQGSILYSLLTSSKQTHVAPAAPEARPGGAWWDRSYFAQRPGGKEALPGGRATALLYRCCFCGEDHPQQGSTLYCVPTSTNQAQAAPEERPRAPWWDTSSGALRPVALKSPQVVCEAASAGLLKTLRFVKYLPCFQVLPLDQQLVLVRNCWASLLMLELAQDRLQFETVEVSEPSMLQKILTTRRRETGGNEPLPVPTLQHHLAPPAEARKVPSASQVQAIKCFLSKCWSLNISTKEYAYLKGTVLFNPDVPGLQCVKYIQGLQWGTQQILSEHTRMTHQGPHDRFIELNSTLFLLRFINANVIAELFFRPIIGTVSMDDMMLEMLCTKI
SF1 AF2mut Luc = counter-screen for DAX1 inhibitors: nonselective inhibitors with SF-1 AF2 mutant | HEK293 StAR-luciferase, luminescence | actives 78% (n = 2,400) | shares compounds with DAX1 inh-1 | inhibition, % at 6.8 µM;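 active means inhibition above the mean of all tested compounds plus 3 SD, cut at about 3% in these data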
LXRb hcDAF ctr = LXR-beta agonism as hcDAF-12 counter-screen; activation, % at 6.8 µM; shares compounds with hcDAF12 agonist; HEK293 Gal4-LXR tk-luc reporter, luminescence, 24 h; normalized: DMSO 0%, positive control 100%; 3,400 tested, under 10 active;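 active means mean percent activation of the reporter above a cutoff set as the average over tested compounds plus their standard deviation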
hcDAF12 ag = confirmation of H. contortus DAF-12 agonists | activation, % at 6.8 µM | shares compounds with hcDAF12 agonist | AID 743032 | actives 61% (n = 3,400) | HEK293 hcDAF-12 lit1-tk-luc reporter, luminescence; % of Δ7-dafachronic acid response;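 active means mean activation across triplicate tests above the threshold derived from the earlier primary screen, cut at about 5.5% in these data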
hgDAF12 conf = hgDAF-12 agonism, confirmation assay | activation, % at 6.8 µM | actives 80% (n = 3,300) | HEK293 GAL4-hgDAF12 luciferase reporter, agonist mode; percent of butyrate response | shares compounds with hgDAF12 agonist;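 active means mean activation over triplicate wells above the hit cutoff derived from the earlier primary screen, cut at about 11% in these data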
LXRb DAF12 ctr = activates human LXR-beta, counter-screen for DAF-12 agonists | AID 743051 | 3,300 tested, under 10 active | shares compounds with hgDAF12 agonist | activation, % at 6.8 µM | HEK293 Gal4-LXR luciferase reporter, 24 h;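 active means mean activation of the triplicate above a set limit carried over from the primary screen, none filed active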
A number is an active result; n = inactive; x = no result given.

SMILES	hcDAF12 agonist	ssDAF12 agonist	DAX1 inh-1	hgDAF12 agonist	DAX1 inh-2	DAX1 conf	SF1 AF2mut Luc	LXRb hcDAF ctr	hcDAF12 ag	hgDAF12 conf	LXRb DAF12 ctr
O=c1c2cc3cc4c(cc3nc2ncn1Cc1cccnc1)OCO4	n	n	n	n	x	x	x	x	x	x	x
Cn1c(=O)c2[nH]c(SCC(=O)N3CCN(c4cccc(C(F)(F)F)c4)CC3)nc2n(C)c1=O	n	n	n	n	x	x	x	x	x	x	x
CC[C@@H](CCC(=O)N(c1ccccc1)c1ccccc1)c1ccc(C)cc1	n	n	n	n	x	x	x	x	x	x	x
Fc1ccccc1SCc1nnc(-c2ccccc2Br)o1	n	n	6.5	14	n	16	7.3	x	x	20	n
O=C(OCc1ccccc1)[C@H](Cc1ccccc1)NC(=O)[C@@H]1CC=C[C@@H]2CCN(Cc3ccc(Cl)cc3)C(=O)[C@@H]21	n	n	x	n	x	x	x	x	x	x	x
CCCC(=O)Nc1nc(-c2ccc3c(c2)OCCO3)cs1	n	n	5.6	14	n	6.5	4.8	x	x	11	n
COc1ccc(-c2ccnc3ncnn23)cc1	n	n	n	n	n	x	x	x	x	x	x
CCSc1ccc(-c2ccc(C)cc2)nn1	11.2	n	11.3	19.9	n	16.9	7.4	n	6.1	16.6	n
OC(c1ccccc1)(c1ccccc1)C1CCN(CCCOc2ccccn2)CC1	n	n	n	n	x	x	x	x	x	x	x
O=C(O)c1ccc(N/N=C/c2cc3ccccc3nc2Cl)cc1	5.6	n	5.4	17	4.3	14	5.7	x	x	12	n
COc1cc(SC)ccc1C(=O)Nc1ccccn1	10	1.0	5.0	19	n	9.6	5.2	n	7.2	14	n
CN(C)c1ccc(-c2nnc(-c3cccs3)o2)cc1	n	n	5.8	20	4.4	15	5.9	x	x	17	n
C=CCN1C(=O)[C@@H](CC(=O)N2CCN(C(=O)C3CC3)CC2)[C@]2(C(=O)OC)CCCCC=C12	n	n	n	n	x	x	x	x	x	x	x
CCn1cnc2cc(NCc3nc4ccccc4n3C)ccc21	14.8	1.1	5.9	18.4	n	10.3	4.8	n	7.5	12.7	n
COC(=O)[C@H](C(C)C)N(CCCc1cn(Cc2ccc(C)cc2)nn1)S(=O)(=O)c1ccc(F)cc1Br	n	n	n	n	x	x	x	x	x	x	x
O=[N+]([O-])c1ccccc1OCc1nc(-c2cccs2)no1	n	n	8.5	14	n	11	6.2	x	x	14	n
C/C(=N\NC(=O)c1cccc(F)c1)c1ccc(NC(=O)Cc2ccccc2)cc1	6.4	n	7.0	14	n	n	n	x	x	n	n
Nc1nc(N)c(N=Nc2ccc(C(=O)O)cc2)c(N)n1	n	n	n	n	n	x	x	x	x	x	x
COc1ccc2cc3cc(C(=O)N4CCCCC4C)oc3nc2c1 (stereo not drawn)	n	n	11	14	n	10	5.3	x	x	17	n
N=c1c2c(-c3ccccc3)c(-c3ccccc3)n(Cc3ccccc3)c2ncn1C1CCOCC1	n	n	n	n	x	x	x	x	x	x	x
CCCC(=O)N1CCCC(c2cc(C(=O)Nc3ccc4c(c3)OCO4)no2)C1 (stereo not drawn)	n	n	4.7	18	x	4.4	n	x	x	13	n
